# Assay outcomes (PubChem)
# Sampled rows, rich in hits. Any-hit rate of the full collection: about 19%.
# Gal4-VP16 FLuc – counter-screen for ROR gamma inhibitors: Gal4-VP16 reporter. Drosophila S2 Gal4-VP16 UAS-luciferase, luminescence, 20 h. Potency, µM (highest dose often 53.6 µM), for the others: top-dose activity, negative = inhibition, actives largely listed as inhibitors. actives 3.5% (n = 310,000). AID 2546;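 note: Gal4-VP16 expression switched on by copper sulfate through the metallothionein promoter; nearly all actives have a fitted effect of over 50% in size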
# TDP1 inh – inhibitors of human tyrosyl-DNA phosphodiesterase TDP1; Q9NUW8; recombinant TDP1, AlphaScreen DNA substrate cleavage; Potency, µM (titrated, usually from 130 µM), for inactives: at the highest dose activity change, negative = inhibition, most hits filed as inhibitors; actives 0.28% (n = 350,000); AID 485290; note: nearly all actives have a fitted effect of over 40% in size
#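 E. coli-derived human Tdp1, 1 nM final. Cpd preinc 15 min RT; substrate 15 nM final, 5 min RT; AS bead mix 10 ug/ml final, 10 min RT. Signal loss = tyrosine-FITC cleavage. No-enzyme wells = max signal.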
# TDP1 cell CPT – DT40-hTDP1 cell growth loss with CPT; chicken DT40 Tdp1-/-;hTDP1 cells + 20 nM CPT, ATP luminescence, 48 h; Potency, µM (doses to about 46.2 µM), without a hit: at the highest dose activity change, negative = growth inhibition, most hits filed as inhibitors; actives 12% (n = 420,000); AID 686979; note: nearly all actives have a fitted effect of over 55% in size
#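 Chicken DT40 Tdp1-/- cells stably complemented with human TDP1 were seeded at 400 cells/well in medium containing 20 nM camptothecin, exposed to pin-transferred compounds, and grown at 37 °C for at least 48 hr. Viability was read as ATP luminescence.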
# RORg inh – blocks mouse ROR gamma transcriptional activity; P51450; AID 2551; Drosophila S2 Gal4-RORgamma UAS-luciferase reporter, 20 h; actives 5.4% (n = 310,000); Potency, µM (doses to about 53.6 µM), inactives show top-dose activity change, negative = inhibition, actives largely listed as inhibitors; note: nearly all actives have a fitted effect of over 60% in size
# Target sequence (P51450 whole entry, looked up, the tested form may be a part): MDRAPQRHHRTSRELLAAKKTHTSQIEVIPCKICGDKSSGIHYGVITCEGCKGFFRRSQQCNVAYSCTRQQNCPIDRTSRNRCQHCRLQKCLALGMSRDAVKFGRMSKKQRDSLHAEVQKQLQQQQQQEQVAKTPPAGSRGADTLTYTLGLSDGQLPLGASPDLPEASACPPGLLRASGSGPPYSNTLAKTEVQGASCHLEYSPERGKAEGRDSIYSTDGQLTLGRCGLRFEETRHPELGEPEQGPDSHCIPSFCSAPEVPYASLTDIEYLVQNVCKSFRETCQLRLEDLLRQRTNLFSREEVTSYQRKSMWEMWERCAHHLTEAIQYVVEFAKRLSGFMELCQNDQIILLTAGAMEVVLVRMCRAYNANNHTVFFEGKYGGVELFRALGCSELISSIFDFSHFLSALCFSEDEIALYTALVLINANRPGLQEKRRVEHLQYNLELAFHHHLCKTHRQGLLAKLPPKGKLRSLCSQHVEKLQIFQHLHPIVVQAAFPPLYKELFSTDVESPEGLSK
#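 ROR gamma transcriptional activity was tracked as Gal4-UAS luciferase output in stably transfected Drosophila Schneider cells, with compound added 1 hr before 700 uM copper sulfate induction and a 20 hr ambient-temperature incubation.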
# TDP1 cell noCPT – qHTS for Inhibitors of human tyrosyl-DNA phosphodiesterase 1 (TDP1): qHTS in cells in absence of CPT. Potency, µM (top dose mostly 46.2 µM), for inactives: at the top dose activity change, negative = growth inhibition, usual class: inhibitors. actives 15% (n = 420,000). DT40 Tdp1-/- hTDP1 cells, no CPT, ATP luminescence, 48 h. AID 686978, 2013; note: nearly all actives have a fitted effect of over 55% in size
#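 Growth of hTDP1-complemented DT40 Tdp1-knockout cells is measured by ATP luminescence after at least 48 hr compound exposure at 37 °C, with DMSO substituting for the 20 nM CPT used in the parallel screen.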
# * = called active by the depositor; u = inconclusive; x = no result shown; ! = not active in a repeat. Calls come from the whole dose curve; as a rule, active = well fitted curve in the direction sought with a large enough effect; inconclusive = small, poorly fitted or top-dose-only effect, or another doubt; inactive = no such curve, though single readings can be large; an effect the other way counts as inactive or inconclusive. % is set by controls: 0 for no effect and ±100 for the full control effect; potency is the fitted concentration of half-maximal effect.
SMILES,Gal4-VP16 FLuc,TDP1 inh,TDP1 cell CPT,RORg inh,TDP1 cell noCPT
C=CCCC(=O)Nc1ccc(COC(=O)N2CCOCC2)cc1,5%,2%,0%,-3%,-11%
Cc1cc(NCCCO)n2nc(-c3cccs3)cc2n1,-5%,7%,27%,2%,3%
CCN(CC)c1nc2c3c(nc4c(c3c1C#N)CC(=O)N4c1ccc(Cl)cc1)NC(C)=N2,-16%,3%,u,u,18µM*
Cc1ccoc1C(=O)N1CCCC(CO)(Cc2ccc(F)cc2)C1 (stereo not drawn),1%,4%,u,-5%,u
COc1cc(N2CCC(O)CC2)ccc1Nc1nnc(Cl)c(Nc2ccccc2S(C)(=O)=O)n1,x,x,21µM*,x,16µM*
COc1ccc(-c2nc3n(c2C)Cc2ccccc2-3)cc1,-13%,1%,-28%,11µM*,u
Cc1c(C=O)c2ccccc2n1CCOc1ccccc1F,u,x,23µM*,u,10µM*
CN(C)Cc1c(C(=O)N/N=C/c2cccc(OCc3ccccc3)c2)nnn1-c1nonc1N,-24%,3%,-27%,44%,-6%
Cc1ccc(NC(=S)Nc2cccc3cnccc23)c(C)c1,-26%,5%,8%,16µM*,u
O=c1[nH]c(CN2CCCCC2)ccc1O,x,x,-3%,x,-1%
Cc1ccc(C(C[N+](=O)[O-])Sc2ccc(N)cc2)cc1 (stereo not drawn),5.6µM*,10%,4.1µM*,11µM*,6.5µM*
CCN(CC)C(=O)CSc1nc2cc3c(cc2c(=O)n1CCCCCC(=O)NCCc1ccc(OC)c(OC)c1)OCO3,x,-6%,15µM*,x,15µM*
CCOC(=O)CC1(c2ccc(OC)c(OC)c2)C(=O)c2ccccc2C1=O,4%,-1%,12%,12%,-4%
CCCCC(O)(c1ccc(OC)cc1)C(CN1CCOCC1)c1ccccc1 (stereo not drawn),4%,x,18µM*,20%,23µM*
O=C(/C=C/c1ccc(F)cc1)NCC1Cc2cccc(-c3ncccn3)c2O1 (stereo not drawn),x,x,u,x,18µM*
O=C(NCCN1CCOCC1)c1ccc2c(c1)N(Cc1ccc(Cl)cc1)C(=O)CS2,6%,-8%,u,20%,u
O=c1c2ccccc2nc(/C=C/c2cc(Br)ccc2O)n1CCCO,-3%,x,u,-33%,16µM*
Cc1ccc(C2=NN3C(C2)c2ccccc2OC32C(=O)Nc3ccccc32)cc1 (stereo not drawn),u,6%,u,13µM*,u
O=[N+]([O-])c1ccc(Sc2cc[n+]([O-])c3ccccc23)c([N+](=O)[O-])c1,18µM*,8%,2.6µM*,11µM*,2.1µM*
CC12CN3CC(C)(CN(C1)C3c1ccccc1)C2O (stereo not drawn),-14%,3%,-6%,15%,2%
O=C(Oc1ccc(C(=S)N2CCOCC2)cc1)c1ccc([N+](=O)[O-])cc1[N+](=O)[O-],-8%,x,-4%,-29%,7%
S=c1[nH]nc(-c2ccccn2)n1/N=C/c1c(Cl)cccc1Cl,1%,3%,15%,u,-5%
CC1(C)Cc2c(sc3nc(=S)[nH]c(N)c23)CO1,18µM*,-2%,x,u,x
CCCCNC(=O)c1ccc(-c2nc(CS(=O)(=O)c3ccc(C)cc3)c(C)o2)cc1,x,6%,u,x,u
O=C(COc1ccc(C(=O)c2ccccc2)cc1)NCC1CCCCC1,u,0%,16µM*,42%,16µM*
SMILES,Gal4-VP16 FLuc,TDP1 inh,TDP1 cell CPT,RORg inh,TDP1 cell noCPT
O=C(NC(Cc1ccccc1)c1nc2ccccc2[nH]1)c1ccc(Cl)c([N+](=O)[O-])c1 (stereo not drawn),u,3%,10µM*,u,23µM*
CCN(CC)c1cc(C)c2cc(NC(=O)c3ccc(F)cc3Cl)ccc2n1,x,0%,u,x,u
Cc1ccc(OCC(O)Cn2c(=N)n(CCN3CCCCC3)c3ccccc32)cc1 (stereo not drawn),-2%,4%,5.2µM*,-19%,23µM*
COc1ccc(CC(=O)NCCc2ccc3c(c2)OCO3)cc1OC,x,x,6%,x,u
O=C(N/N=C/c1ccc(OC(F)F)cc1)c1ccc(CSc2nc3ccccc3[nH]2)cc1,-2%,2%,u,20%,u
CCC/C=N/NC(=O)c1ccccc1O,-81%,5%,23%,10µM*,0%
CC(C)(C)C(=O)O/N=C(\N)c1ccc([N+](=O)[O-])s1,u,8%,6.5µM*,38%,6.5µM*
Cc1ccc(CNC(=O)c2ccc(-c3nc(CS(=O)(=O)c4ccc(C)cc4)c(C)o3)cc2)cc1,x,-3%,13µM*,x,7.3µM*
O=C(Nc1ccc(C(=O)O)cc1)/C(=C\c1ccccc1)NC(=O)c1ccccc1,x,6%,3%,x,-6%
CN1CCN(C(=S)NC(=O)c2ccco2)CC1,14µM*,3%,1%,3.5µM*,7%
Nc1cc(-c2ccncc2)c[nH]c1=O,u,1%,u,25%,16µM*!
C=CCSc1nc2c(C(=O)OCC)nnn2c2ccccc12,1%,x,u,2%,9.2µM*
O=C(O)c1ccc2c(=O)n3c(nc2c1)/C(=C/c1ccccc1C(F)(F)F)CCCC3,-18%,1%,7%,u,0%
Cc1cc(C)c(Cn2c(C(O)c3ccccc3)nc3ccccc32)c(C)c1 (stereo not drawn),x,8%,18µM*,x,9.2µM*
Cc1ccccc1OCCn1c(=O)oc2ccccc21,14%,0%,-14%,21%,-22%
